Each structure is given as a SMILES string.

The source of these data is the supplement of paper PMC6763611.

The assay deals with Plasmodium falciparum NF54. As to the kind of experiment: growth inhibition relative to untreated control; higher = more inhibition. As to conditions: 1 µM; MM + chorismate end-products (CM screening medium); 72 h. In outline: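 Two media were used: minimal RPMI, and minimal RPMI carrying the chorismate end-products folate, pABA, pHBA, tyrosine, phenylalanine and tryptophan at 2.2 μM, 7.3 μM, 7.3 μM, 111 μM and 90 μM for the first five. In these media, P. falciparum NF54 ring stages (1% hematocrit, 1% parasitemia, 100 μL/well) were exposed in dark 96-well half-area plates to a single 5 μM or 1 μM test-compound dose for 72 h at 37 °C. Growth inhibition was then assessed with SYBR Green against untreated wells, subtracting background from uninfected erythrocytes.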
On to `O=C(NCc1ccco1)N1CCN(Cc2ccc(Cl)s2)CC1`, for which the growth inhibition was found to be 12.8%. The value for `Cc1nn2c(=O)c3c([nH]c2c1-c1ccc(Cl)cc1)CCCC3` was under 0%; that for `O=C(Cn1ccnc1[N+](=O)[O-])NCc1ccccc1` was 20.5%. The value for `O=C(Nc1cccc(-c2ccc(NCCCN3CCCC3)nc2)c1)c1ccccc1` was 96.3%.

For `CCOC(=O)NC(=O)c1ccsc1NC(=O)c1nc2ccccc2s1`, the growth inhibition was 36.1%. Regarding `CCN(CC)S(=O)(=O)c1ccc(Cl)c(C(=O)Nc2ccc3nc(C)sc3c2)c1`, the growth inhibition amounted to 98.3%.

With `COc1ccc(Nc2ccccc2NC(=O)c2ccc(O)nc2)cc1`, the growth inhibition turned out to be 12.7%. On to `COc1ccc(C2=NN(C3CCCCCC3)C(=O)[C@@H]3CC=CC[C@H]23)cc1OCCCCOc1ccc(-c2nnn[nH]2)cc1`, for which the growth inhibition is 19%. The value for `CCOc1ccc(OCC(=O)Nc2cc(C)cc(C)c2)cc1` was 24.6%.

In the case of `Cc1cc(OCC(=O)Nc2ccc(C(C)C)cc2)n(C)c(=O)c1C#N`, the growth inhibition was found to be 18.1%. For `Cc1cc(Cl)c(S(=O)(=O)N2CCCC2)cc1OCC(=O)NC1CCCCC1` the value was 71.3%; for `COC(=O)c1c(NC(=O)c2cc3ccccc3oc2=O)sc2c1CCN(Cc1ccccc1)C2`, under 0%; for `Nc1nccc2ccc(Oc3ccncc3)cc12`, 73.9%. For `CC1=Nc2ccc(Cl)cc2C(c2ccccc2)N1CCNC(=O)CN(C)C` (stereo not drawn), the growth inhibition turned out to be 49%. For `CCc1c(C)nc(-n2nc(C)cc2NC(=O)c2ccccc2SC)[nH]c1=O` the value was 72.1%. The value for `CC(C)(C)OC(=O)N1CCN(c2cc(-c3ccc(Oc4ccccc4)cc3)n[nH]2)CC1` was under 0%; that for `CC(C)c1ncc(-c2ccncc2)c([C@H]2CC[C@H](CNC(=O)c3cccnc3)CC2)n1` was 77.1%; that for `COc1ccc(C2CC(c3cccs3)=NN2C(=O)c2ccco2)cc1OC` (stereo not drawn) was 91.4%.

Take `CNC(=O)c1nn(C)c2c1C(C)(C)Cc1cnc(Nc3ccc(N4CCN(C)CC4)cc3)nc1-2`: the growth inhibition was 64.5%. On to `C[C@H](C(N)=O)N1CCCC[C@H]1c1ccc(OCc2cccc(F)c2)cc1`, for which the growth inhibition stood at 18.3%. As for `O=C(Nc1cccnc1)c1c(O)c2cccc3c2n(c1=O)CC3`, the growth inhibition stood at 6.17%. For `COc1ccc(-c2cnc3cnc(-c4cccc(OC(C)C)c4)cn23)cc1`, the growth inhibition was determined as 36.4%. The value for `O=C(NC1CC1)c1ccc(N2CCC(Cc3ccccc3)CC2)nc1` was 95.5%; that for `CCN(CC)S(=O)(=O)c1ccc(C(=O)Nc2cc(C)nn2-c2nc(C)c(C)c(=O)[nH]2)cc1` was 19.9%; that for `Nc1ncc(Br)cc1-c1nc2cc(Cl)cnc2[nH]1` was 61.7%.

Regarding `Cc1ccccc1CN1CCC(O)(c2ccc(Cl)c(C(F)(F)F)c2)CC1`, the growth inhibition was found to be 51.6%. In the case of `NCCCC(N)(C(=O)O)C(F)F` (stereo not drawn), the growth inhibition came out at 14%. Regarding `COc1ccccc1OCCCCn1c(C2CC2)nc2ccccc21`, the growth inhibition turned out to be 37%. For `CNc1nnc(Sc2cnn(-c3ccccc3)c(=O)c2Cl)s1` the value was 27%; for `O=C(NCCc1ccccc1)c1cc(-c2cccnc2)cnc1NCC1CC1`, 77.5%.

Regarding `c1ccc(-c2[nH]c3ccccc3c2C(c2ccccn2)N2CCCC2)cc1` (stereo not drawn), the growth inhibition was determined as 3.66%. For `CC(C)(C)c1cc(C(=O)N2CCN(c3nccnc3C#N)CC2)n(Cc2ccccc2)n1` the value was 73.4%.

For the compound `CCCNC(=O)N1CCC2(CC1)CC(=O)c1cc(C)ccc1O2`, the growth inhibition turned out to be 72.5%. The value for `O=C(Nc1nnc(-c2ccc(Cl)cc2)o1)c1cccc(C(F)(F)F)c1` was 11.8%; that for `COC(=O)c1ccc(F)cc1NS(=O)(=O)c1cccc(-c2cnn(Cc3ccccc3)c2)c1` was 33.2%; that for `Cc1ccc(S(=O)(=O)Nc2ccc(CN3CCN(C(=O)c4cccc(C#N)c4)CC3)cc2)cc1` was 5.22%.

On to `CN1CCN(CCCOc2ncc(Nc3ncc(-c4ccc(C(F)(F)F)c(F)c4)nc3C(N)=O)cn2)CC1`, for which the growth inhibition was over 100%. For `c1csc(-c2cnc3sc(NCC4CCOCC4)nn23)c1` the value was 60.9%.
